# Source: PMC7862700, “An all-to-all approach to the identification of sequence-specific readers for epigenetic DNA modifications on cytosine”
# Columns and labels:
# Assay in all cases: DAPPL (digital affinity profiling via proximity ligation, sequencing); 10 mM Tris-HCl pH 7.5, 50 mM NaCl, 1 mM DTT, 4% glycerol, room temperature, 30 min; GST-TFs on glutathione beads, 16-mer random dsDNA library, 0.1% formaldehyde crosslink after washing; high values mean tight binding
# [1] = target: T1, FEV (Homo sapiens, UniProt Q99581 1-238); settings: protein: recombinant; tags: N-terminal GST; dsDNA, one strand shown
# T1 sequence: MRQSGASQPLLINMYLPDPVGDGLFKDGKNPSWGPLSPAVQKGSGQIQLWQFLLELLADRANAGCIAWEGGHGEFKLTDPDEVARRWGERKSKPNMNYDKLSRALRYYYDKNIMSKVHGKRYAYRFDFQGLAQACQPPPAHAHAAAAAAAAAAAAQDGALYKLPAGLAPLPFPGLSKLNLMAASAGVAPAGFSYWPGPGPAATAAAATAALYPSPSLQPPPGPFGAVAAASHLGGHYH
# Summary of the method: (§1)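 Human transcription factors carrying a GST fusion were produced in yeast, bound to glutathione beads, tagged with DNA barcodes and pooled together with a tag-only sample. Each pool was held with 200 nmole of a random double-stranded 16-mer DNA library in Tris/NaCl/DTT/glycerol buffer for 30 min at room temperature, then washed, crosslinked in 0.1% formaldehyde, proximity-ligated with BsaI/T4 ligase (1 h, 37 °C), PCR-amplified and sequenced on an Illumina NextSeq500. Binding signal is the read frequency of each hexamer for a given factor divided by its frequency in the tag-only sample.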
# [2] = target: ETV5 (Homo sapiens, UniProt P41161 1-510); settings: protein: recombinant; tags: N-terminal GST; dsDNA, one strand shown
# Sequence of ETV5 (P41161 whole entry): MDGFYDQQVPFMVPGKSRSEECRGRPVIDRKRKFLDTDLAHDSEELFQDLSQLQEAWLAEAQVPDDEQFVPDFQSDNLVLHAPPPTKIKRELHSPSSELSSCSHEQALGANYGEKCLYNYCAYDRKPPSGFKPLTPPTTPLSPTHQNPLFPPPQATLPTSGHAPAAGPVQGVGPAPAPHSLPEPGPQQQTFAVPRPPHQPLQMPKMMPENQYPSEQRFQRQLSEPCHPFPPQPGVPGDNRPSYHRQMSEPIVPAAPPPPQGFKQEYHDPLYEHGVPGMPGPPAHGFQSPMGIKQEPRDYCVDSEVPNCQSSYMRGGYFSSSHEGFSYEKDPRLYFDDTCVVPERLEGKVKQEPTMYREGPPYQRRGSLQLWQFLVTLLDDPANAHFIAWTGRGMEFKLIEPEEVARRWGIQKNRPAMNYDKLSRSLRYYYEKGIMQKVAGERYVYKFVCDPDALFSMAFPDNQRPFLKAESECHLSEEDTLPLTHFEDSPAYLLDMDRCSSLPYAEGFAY
# Summary of the method: as §1
# [3] = target: HSF1 (Homo sapiens, UniProt Q00613 1-529); settings: protein: recombinant; tags: N-terminal GST; chain copies: 3; dsDNA, one strand shown
# Sequence of HSF1 (Q00613 whole entry): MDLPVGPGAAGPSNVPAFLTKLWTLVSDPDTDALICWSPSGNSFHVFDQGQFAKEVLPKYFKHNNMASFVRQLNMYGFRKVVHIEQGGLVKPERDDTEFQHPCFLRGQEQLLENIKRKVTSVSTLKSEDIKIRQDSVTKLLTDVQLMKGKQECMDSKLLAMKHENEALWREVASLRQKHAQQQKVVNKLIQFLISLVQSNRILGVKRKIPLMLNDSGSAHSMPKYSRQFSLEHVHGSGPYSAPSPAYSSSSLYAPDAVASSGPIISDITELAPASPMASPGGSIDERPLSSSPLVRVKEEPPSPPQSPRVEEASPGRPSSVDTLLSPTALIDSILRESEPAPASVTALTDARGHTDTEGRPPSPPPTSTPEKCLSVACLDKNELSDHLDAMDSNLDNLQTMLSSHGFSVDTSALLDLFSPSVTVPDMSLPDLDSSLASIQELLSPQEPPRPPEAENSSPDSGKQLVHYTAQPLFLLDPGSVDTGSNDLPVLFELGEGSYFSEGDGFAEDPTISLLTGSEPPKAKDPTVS
# Summary of the method: as §1
# [4] = target: T2, SPIC (Homo sapiens, UniProt Q8N5J4 1-248); settings: protein: recombinant; tags: N-terminal GST; dsDNA, one strand shown
# T2 sequence: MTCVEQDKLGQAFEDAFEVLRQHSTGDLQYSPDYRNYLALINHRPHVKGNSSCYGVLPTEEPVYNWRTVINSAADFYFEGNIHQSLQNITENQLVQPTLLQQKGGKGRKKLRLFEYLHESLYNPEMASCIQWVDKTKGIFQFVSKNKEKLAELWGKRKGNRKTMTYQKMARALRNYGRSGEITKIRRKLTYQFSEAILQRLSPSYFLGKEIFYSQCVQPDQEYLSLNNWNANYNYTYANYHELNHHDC
# Summary of the method: as §1
# [5] = target: ELF4 (Homo sapiens, UniProt Q99607 1-663); settings: protein: recombinant; tags: N-terminal GST; dsDNA, one strand shown
# Sequence of ELF4 (Q99607 whole entry): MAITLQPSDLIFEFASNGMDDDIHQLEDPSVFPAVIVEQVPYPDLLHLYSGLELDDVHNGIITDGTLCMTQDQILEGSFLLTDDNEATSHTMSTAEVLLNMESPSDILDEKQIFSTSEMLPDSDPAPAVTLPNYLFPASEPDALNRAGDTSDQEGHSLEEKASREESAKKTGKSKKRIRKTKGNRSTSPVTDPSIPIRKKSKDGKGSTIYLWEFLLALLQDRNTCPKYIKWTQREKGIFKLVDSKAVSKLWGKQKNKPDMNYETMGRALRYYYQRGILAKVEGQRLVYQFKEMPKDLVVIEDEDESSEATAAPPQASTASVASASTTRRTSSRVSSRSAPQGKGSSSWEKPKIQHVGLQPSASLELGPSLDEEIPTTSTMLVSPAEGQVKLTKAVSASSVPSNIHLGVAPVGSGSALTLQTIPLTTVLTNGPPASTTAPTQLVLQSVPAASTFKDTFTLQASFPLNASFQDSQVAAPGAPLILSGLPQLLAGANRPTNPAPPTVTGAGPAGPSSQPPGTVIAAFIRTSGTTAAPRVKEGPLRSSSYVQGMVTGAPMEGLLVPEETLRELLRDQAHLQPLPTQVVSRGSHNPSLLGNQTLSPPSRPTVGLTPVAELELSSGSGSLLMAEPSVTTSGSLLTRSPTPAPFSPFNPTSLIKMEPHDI
# Summary of the method: as §1
# [6] = target: T3, ELK4 (Homo sapiens, UniProt P28324-2 1-405); settings: protein: recombinant; tags: N-terminal GST; dsDNA, one strand shown
# T3 sequence: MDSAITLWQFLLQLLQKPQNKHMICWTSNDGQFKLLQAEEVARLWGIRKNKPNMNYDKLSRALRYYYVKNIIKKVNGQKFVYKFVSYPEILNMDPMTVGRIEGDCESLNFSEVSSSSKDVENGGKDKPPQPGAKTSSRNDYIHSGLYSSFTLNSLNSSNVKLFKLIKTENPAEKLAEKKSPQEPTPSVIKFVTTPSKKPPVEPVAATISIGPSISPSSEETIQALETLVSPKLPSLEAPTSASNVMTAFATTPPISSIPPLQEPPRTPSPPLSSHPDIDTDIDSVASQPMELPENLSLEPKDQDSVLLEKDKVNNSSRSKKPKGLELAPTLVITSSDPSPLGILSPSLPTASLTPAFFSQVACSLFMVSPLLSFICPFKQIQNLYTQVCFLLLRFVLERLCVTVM
# Summary of the method: as §1
# [7] = target: T4, ETV2 (Homo sapiens, UniProt O00321 1-342); settings: protein: recombinant; tags: N-terminal GST; dsDNA, one strand shown
# T4 sequence: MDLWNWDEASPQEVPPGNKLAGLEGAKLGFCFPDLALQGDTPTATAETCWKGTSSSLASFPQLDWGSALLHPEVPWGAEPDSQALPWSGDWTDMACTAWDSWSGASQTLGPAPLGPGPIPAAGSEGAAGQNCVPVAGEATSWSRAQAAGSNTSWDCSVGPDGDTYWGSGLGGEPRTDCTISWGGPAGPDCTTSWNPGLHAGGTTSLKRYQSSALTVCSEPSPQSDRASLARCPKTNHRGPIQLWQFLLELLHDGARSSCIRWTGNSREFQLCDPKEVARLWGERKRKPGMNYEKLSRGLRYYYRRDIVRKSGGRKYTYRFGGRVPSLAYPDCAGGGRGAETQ
# Summary of the method: as §1
# [8] = target: T5, ELF3 (Homo sapiens, UniProt P78545 1-371); settings: protein: recombinant; tags: N-terminal GST; dsDNA, one strand shown
# T5 sequence: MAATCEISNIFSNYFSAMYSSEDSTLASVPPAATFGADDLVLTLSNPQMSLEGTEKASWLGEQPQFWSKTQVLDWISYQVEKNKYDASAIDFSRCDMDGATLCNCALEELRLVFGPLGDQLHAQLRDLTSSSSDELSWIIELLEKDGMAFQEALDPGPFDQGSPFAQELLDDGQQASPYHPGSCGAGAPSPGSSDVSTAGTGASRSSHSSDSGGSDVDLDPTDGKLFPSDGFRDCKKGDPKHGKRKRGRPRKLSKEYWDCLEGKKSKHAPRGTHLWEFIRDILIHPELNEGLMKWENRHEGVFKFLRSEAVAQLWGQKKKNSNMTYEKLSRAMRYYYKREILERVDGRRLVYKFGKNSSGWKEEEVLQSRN
# Summary of the method: as §1
# [9] = target: CRX (Homo sapiens, UniProt O43186 1-299); settings: protein: recombinant; tags: N-terminal GST; dsDNA, one strand shown
# Sequence of CRX (O43186 whole entry): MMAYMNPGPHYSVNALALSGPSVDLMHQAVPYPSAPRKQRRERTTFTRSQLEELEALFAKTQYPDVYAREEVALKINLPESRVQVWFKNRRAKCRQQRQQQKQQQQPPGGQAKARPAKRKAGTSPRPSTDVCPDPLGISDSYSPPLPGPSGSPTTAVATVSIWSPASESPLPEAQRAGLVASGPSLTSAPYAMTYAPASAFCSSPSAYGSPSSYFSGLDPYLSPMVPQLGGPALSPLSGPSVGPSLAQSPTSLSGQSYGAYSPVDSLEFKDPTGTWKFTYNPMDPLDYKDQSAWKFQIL
# Summary of the method: as §1
# [10] = target: ETV1 (Homo sapiens, UniProt P50549 1-477); settings: protein: recombinant; tags: N-terminal GST; dsDNA, one strand shown
# Sequence of ETV1 (P50549 whole entry): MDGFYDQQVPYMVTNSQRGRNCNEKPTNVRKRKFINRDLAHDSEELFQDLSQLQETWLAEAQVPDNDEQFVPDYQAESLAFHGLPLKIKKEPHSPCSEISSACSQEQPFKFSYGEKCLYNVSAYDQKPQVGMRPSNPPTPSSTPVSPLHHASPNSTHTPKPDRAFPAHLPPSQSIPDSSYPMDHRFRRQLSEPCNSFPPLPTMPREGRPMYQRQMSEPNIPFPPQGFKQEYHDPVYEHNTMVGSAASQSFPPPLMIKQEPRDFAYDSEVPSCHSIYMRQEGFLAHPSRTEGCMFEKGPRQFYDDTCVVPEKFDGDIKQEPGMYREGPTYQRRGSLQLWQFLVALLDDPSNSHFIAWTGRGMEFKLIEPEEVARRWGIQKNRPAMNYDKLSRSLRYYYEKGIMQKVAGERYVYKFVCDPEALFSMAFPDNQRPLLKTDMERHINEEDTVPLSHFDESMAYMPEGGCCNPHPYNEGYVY
# Summary of the method: as §1
# [11] = target: T6, ERF (Homo sapiens, UniProt P50548 1-548); settings: protein: recombinant; tags: N-terminal GST; dsDNA, one strand shown
# T6 sequence: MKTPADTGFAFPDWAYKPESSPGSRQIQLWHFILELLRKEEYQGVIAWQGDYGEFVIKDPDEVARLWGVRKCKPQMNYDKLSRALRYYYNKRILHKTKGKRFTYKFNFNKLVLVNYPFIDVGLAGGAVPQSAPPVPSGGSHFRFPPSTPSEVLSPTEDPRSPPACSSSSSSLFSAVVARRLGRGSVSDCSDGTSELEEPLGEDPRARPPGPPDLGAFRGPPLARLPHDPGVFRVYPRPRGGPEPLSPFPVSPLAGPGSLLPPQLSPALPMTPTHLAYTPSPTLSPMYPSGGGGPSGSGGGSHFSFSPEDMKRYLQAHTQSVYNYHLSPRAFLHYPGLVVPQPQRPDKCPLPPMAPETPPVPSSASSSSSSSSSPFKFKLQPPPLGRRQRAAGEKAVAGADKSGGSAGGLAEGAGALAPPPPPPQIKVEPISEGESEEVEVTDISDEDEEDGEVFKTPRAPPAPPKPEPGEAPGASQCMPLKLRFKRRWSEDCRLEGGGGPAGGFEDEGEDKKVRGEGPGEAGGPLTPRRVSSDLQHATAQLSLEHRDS
# Summary of the method: as §1
# [12] = target: T7, ETV3L (Homo sapiens, UniProt Q6ZN32 1-361); settings: protein: recombinant; tags: N-terminal GST; dsDNA, one strand shown
# T7 sequence: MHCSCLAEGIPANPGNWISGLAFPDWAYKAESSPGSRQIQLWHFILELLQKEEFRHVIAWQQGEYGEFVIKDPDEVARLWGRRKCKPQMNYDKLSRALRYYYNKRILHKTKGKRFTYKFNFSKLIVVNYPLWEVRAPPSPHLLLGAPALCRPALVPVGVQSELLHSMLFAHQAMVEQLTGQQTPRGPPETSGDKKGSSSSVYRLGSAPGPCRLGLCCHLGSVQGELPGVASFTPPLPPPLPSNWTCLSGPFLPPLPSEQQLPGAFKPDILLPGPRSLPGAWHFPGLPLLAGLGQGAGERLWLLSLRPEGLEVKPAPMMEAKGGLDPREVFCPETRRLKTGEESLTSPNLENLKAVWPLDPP
# Summary of the method: as §1
# [13] = target: T8, ETS2 (Homo sapiens, UniProt P15036 1-469); settings: protein: recombinant; tags: N-terminal GST; dsDNA, one strand shown
# T8 sequence: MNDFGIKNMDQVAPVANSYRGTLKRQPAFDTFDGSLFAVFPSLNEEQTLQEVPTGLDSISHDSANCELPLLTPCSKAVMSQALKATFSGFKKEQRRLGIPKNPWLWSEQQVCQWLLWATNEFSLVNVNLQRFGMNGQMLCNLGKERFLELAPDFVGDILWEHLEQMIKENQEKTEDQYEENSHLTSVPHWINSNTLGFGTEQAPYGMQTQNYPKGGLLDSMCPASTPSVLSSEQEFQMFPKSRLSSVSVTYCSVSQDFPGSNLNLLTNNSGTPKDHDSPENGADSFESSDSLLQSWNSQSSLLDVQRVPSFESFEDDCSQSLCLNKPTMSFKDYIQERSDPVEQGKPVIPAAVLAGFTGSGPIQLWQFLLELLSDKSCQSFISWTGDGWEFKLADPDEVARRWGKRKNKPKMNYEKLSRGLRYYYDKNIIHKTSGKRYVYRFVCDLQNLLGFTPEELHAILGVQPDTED
# Summary of the method: as §1
# [14] = target: T9, SPDEF (Homo sapiens, UniProt O95238 1-335); settings: protein: recombinant; tags: N-terminal GST; dsDNA, one strand shown
# T9 sequence: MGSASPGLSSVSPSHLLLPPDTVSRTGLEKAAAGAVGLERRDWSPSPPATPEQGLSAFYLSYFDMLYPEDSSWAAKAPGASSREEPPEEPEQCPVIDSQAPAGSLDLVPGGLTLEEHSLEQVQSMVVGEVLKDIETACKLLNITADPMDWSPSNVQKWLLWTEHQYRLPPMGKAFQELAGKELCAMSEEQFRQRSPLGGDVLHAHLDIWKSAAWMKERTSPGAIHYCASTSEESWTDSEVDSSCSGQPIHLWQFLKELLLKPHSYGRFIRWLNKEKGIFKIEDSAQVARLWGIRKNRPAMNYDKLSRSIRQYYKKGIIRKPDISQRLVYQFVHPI
# Summary of the method: as §1
# [15] = target: T10, ETV7 (Homo sapiens, UniProt Q9Y603 1-341); settings: protein: recombinant; tags: N-terminal GST; dsDNA, one strand shown
# T10 sequence: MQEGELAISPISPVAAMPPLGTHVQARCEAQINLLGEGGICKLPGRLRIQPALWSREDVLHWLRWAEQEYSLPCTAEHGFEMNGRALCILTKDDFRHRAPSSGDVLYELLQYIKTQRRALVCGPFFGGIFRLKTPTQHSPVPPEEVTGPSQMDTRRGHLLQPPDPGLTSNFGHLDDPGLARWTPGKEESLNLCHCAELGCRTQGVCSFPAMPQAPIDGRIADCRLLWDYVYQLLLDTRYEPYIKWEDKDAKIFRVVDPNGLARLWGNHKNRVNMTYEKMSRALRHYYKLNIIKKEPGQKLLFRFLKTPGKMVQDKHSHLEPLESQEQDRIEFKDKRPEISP
# Summary of the method: as §1
# [16] = target: T11, ELF5 (Homo sapiens, UniProt Q9UKW6-2 1-255); settings: protein: recombinant; tags: N-terminal GST; dsDNA, one strand shown
# T11 sequence: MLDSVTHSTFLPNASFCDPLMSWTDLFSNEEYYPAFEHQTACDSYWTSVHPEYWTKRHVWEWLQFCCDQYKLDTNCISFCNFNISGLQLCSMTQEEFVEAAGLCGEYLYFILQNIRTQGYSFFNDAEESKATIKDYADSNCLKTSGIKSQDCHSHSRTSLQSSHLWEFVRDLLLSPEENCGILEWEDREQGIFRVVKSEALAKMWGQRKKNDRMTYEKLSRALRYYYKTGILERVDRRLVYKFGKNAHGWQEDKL
# Summary of the method: as §1
# [17] = target: T12, ETV3 (Homo sapiens, UniProt P41162-2 1-143); settings: protein: recombinant; tags: N-terminal GST; dsDNA, one strand shown
# T12 sequence: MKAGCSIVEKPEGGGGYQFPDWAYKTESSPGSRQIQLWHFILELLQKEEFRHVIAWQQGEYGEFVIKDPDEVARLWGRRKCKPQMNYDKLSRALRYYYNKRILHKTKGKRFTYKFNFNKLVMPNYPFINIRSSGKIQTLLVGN
# Summary of the method: as §1
# [18] = target: ETV6 (Homo sapiens, UniProt P41212 1-452); settings: protein: recombinant; tags: N-terminal GST; dsDNA, one strand shown
# Sequence of ETV6 (P41212 whole entry): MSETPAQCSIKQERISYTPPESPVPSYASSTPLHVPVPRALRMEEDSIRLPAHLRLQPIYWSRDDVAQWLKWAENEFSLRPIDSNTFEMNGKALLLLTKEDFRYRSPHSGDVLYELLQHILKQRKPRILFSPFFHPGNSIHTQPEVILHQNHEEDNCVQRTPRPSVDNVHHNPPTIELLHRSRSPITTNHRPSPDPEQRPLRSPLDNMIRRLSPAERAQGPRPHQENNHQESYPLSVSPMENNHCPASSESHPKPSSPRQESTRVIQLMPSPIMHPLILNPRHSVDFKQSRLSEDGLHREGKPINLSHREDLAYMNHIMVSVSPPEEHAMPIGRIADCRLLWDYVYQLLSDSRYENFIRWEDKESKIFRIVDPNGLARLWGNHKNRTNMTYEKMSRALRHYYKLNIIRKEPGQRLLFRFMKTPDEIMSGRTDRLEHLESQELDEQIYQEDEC
# Summary of the method: as §1
sequence,measurement,setting,value
ATAGAA,binding signal,[1],"1.04 fold enrichment (6-mer frequency, TF over GST control)"
same,binding signal,[2],"1.05 fold enrichment (6-mer frequency, TF over GST control)"
same,binding signal,[3],"1.93 fold enrichment (6-mer frequency, TF over GST control)"
same,binding signal,[4],"1.03 fold enrichment (6-mer frequency, TF over GST control)"
same,binding signal,[5],"1.1 fold enrichment (6-mer frequency, TF over GST control)"
same,binding signal,[6],"1.02 fold enrichment (6-mer frequency, TF over GST control)"
same,binding signal,[7],"1.01 fold enrichment (6-mer frequency, TF over GST control)"
same,binding signal,[8],"1 fold enrichment (6-mer frequency, TF over GST control)"
same,binding signal,[9],"1.28 fold enrichment (6-mer frequency, TF over GST control)"
same,binding signal,[10],"1.12 fold enrichment (6-mer frequency, TF over GST control)"
same,binding signal,[11],"1.1 fold enrichment (6-mer frequency, TF over GST control)"
same,binding signal,[12],"1.1 fold enrichment (6-mer frequency, TF over GST control)"
same,binding signal,[13],"1.07 fold enrichment (6-mer frequency, TF over GST control)"
same,binding signal,[14],"1.02 fold enrichment (6-mer frequency, TF over GST control)"
same,binding signal,[15],"1.16 fold enrichment (6-mer frequency, TF over GST control)"
same,binding signal,[16],"1.04 fold enrichment (6-mer frequency, TF over GST control)"
same,binding signal,[17],"1.1 fold enrichment (6-mer frequency, TF over GST control)"
same,binding signal,[18],"1.13 fold enrichment (6-mer frequency, TF over GST control)"
